Measurements: PubChem BioAssay (NCI)
Compounds without any hit were thinned out: in the full panel of roughly 79,000, 15% have a hit. Activity calls are given as the source filed them. Rule as the data show it: active = growth inhibition above about 70%; inactive = the rest.

What was measured:
[1] = NCI Yeast Anticancer Drug Screen. Data for the rad52 strain (AID 147);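 also: 0% = growth of vehicle-treated control cultures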; details: S. cerevisiae rad52 mutant growth inhibition, stronger effect = higher value
In short: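 Read-out: growth inhibition versus vehicle-treated controls. Cells were a DNA repair-deficient yeast strain treated with compounds.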

[2] = NCI Yeast Anticancer Drug Screen. Data for the rad50EPP+ strain (AID 151);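 also: 0% = growth of vehicle-treated control cultures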; details: S. cerevisiae rad50 mutant strain, stronger effect = higher value
In short: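 Growth inhibition read against vehicle controls in rad50EPP+ yeast, a strain altered in DNA damage repair, after compound exposure.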

[3] = NCI Yeast Anticancer Drug Screen. Data for the rad50 strain (AID 155);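 also: 0% = growth of vehicle-only cultures of the same strain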; details: S. cerevisiae rad50 strain growth inhibition, stronger effect = higher value
In short: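 Relative growth inhibition (compound vs vehicle) was measured in yeast with a defined repair-gene alteration.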

[4] = NCI Yeast Anticancer Drug Screen. Data for the mec2-1 strain (AID 157); details: S. cerevisiae mec2-1 strain, stronger effect = higher value
In short: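 Yeast mec2-1 mutant treated with compound. Readout: growth inhibition vs vehicle controls.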

[5] = NCI Yeast Anticancer Drug Screen. Data for the rad14 strain (AID 159);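 also: 0% = growth of vehicle-treated control cultures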; details: S. cerevisiae rad14 strain growth inhibition, stronger effect = higher value
In short: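 Screen for anticancer potential: a yeast strain altered in DNA damage repair is grown with compound, and reduced growth is quantified against vehicle controls.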

[6] = NCI Yeast Anticancer Drug Screen. Data for the sgs1 mgt1 strain (AID 161);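 also: 0% = growth of cultures given vehicle only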; details: S. cerevisiae sgs1 mgt1 strain, stronger effect = higher value
In short: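 Test agents were incubated with a DNA-repair-mutant yeast strain. Growth was then read and compared against vehicle-treated controls.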

[7] = NCI Yeast Anticancer Drug Screen. Data for the CLN2oe strain (AID 163);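 also: 0% = growth of vehicle-only control cultures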; details: S. cerevisiae CLN2oe strain, stronger effect = higher value
In short: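 Read-out: yeast growth inhibition, expressed relative to vehicle-only controls. The strain bears an engineered cell-cycle alteration.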

[8] = NCI Yeast Anticancer Drug Screen. Data for the cln2 rad14 strain (AID 165);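 also: 0% = growth equal to vehicle treated cultures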; details: S. cerevisiae cln2 rad14 strain, stronger effect = higher value
In short: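 cln2 rad14 yeast strain; compound exposure; growth inhibition read vs vehicle controls.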

[9] = NCI Yeast Anticancer Drug Screen. Data for the bub3 strain (AID 167); details: S. cerevisiae bub3 mutant strain, stronger effect = higher value
In short: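 Screening used yeast with an engineered genetic alteration affecting cell cycle control. Compound-exposed cultures were compared with vehicle cultures, and reduced growth was taken as inhibition.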

[10] = NCI Yeast Anticancer Drug Screen. Data for the mlh1 strain (AID 171);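 also: 0% = growth of vehicle-treated control cultures of the same strain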; details: S. cerevisiae mlh1 strain growth inhibition, stronger effect = higher value
In short: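 Read-out: growth inhibition versus vehicle controls. Strain: engineered yeast with a defined DNA repair or cell cycle defect, compound-treated.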

[11] = NCI Yeast Anticancer Drug Screen. Data for the sgs1 strain (AID 173);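 also: 0% = growth of vehicle-only control cultures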; details: S. cerevisiae sgs1 mutant, stronger effect = higher value
In short: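 Read-out: yeast growth inhibition relative to vehicle controls, following compound exposure of a strain with a defined DNA repair/cell cycle alteration.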

[12] = NCI Yeast Anticancer Drug Screen. Data for the mlh1 rad18 strain (AID 175); details: S. cerevisiae mlh1 rad18 strain growth inhibition, stronger effect = higher value
In short: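 Yeast w/ defined DNA-repair lesions; compound exposure; growth vs vehicle controls → % inhibition.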

[13] = NCI Yeast Anticancer Drug Screen. Data for the rad18 strain (AID 177); details: S. cerevisiae rad18 mutant growth inhibition, stronger effect = higher value
In short: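 Readout: growth inhibition vs vehicle controls. Cells: genetically altered yeast strain, DNA repair defect.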

[14] = NCI Yeast Anticancer Drug Screen. Data for the wt1 strain (AID 149);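 also: 0% = growth of vehicle-treated wt1 cultures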; details: S. cerevisiae wt1 strain (SPY 50644) growth inhibition, stronger effect = higher value
In short: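 Using yeast strain wt1, compound-induced growth inhibition was determined against vehicle-treated cultures.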

[15] = NCI Yeast Anticancer Drug Screen. Data for the mgt1 strain (AID 153); details: S. cerevisiae mgt1 mutant growth inhibition, stronger effect = higher value
In short: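 mgt1 yeast grown with test compound; read-out is growth inhibition versus vehicle-treated cultures.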

[16] = NCI Yeast Anticancer Drug Screen. Data for the wt2 strain (AID 169);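 also: 0% = growth of vehicle-treated yeast cultures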; details: S. cerevisiae wt2 strain growth inhibition, stronger effect = higher value
In short: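 Read-out: growth inhibition versus vehicle-treated control cultures after compound exposure of the yeast strain.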

[17] = at 5.0 µM (retest, dose inferred, filed as 0.5)
[18] = at 50.0 µM (retest, dose inferred, filed as 5.0)

Measured: growth inhibition

Cc1c2c(nc3ccccc13)C(=O)c1cccnc1C2=O
inactive: [1]; at 1.2 µM -10% | [1]; at 3.7 µM 0% | [1]; at 11.0 µM 9% | [2]; at 1.2 µM -6% | [2]; at 3.7 µM -11% | [2]; at 11.0 µM -2% | [2]; at 33.0 µM 45% | [3]; at 1.2 µM 9% | [3]; at 3.7 µM 15% | [3]; [17] 57% | [3]; at 11.0 µM 21% | [4]; at 1.2 µM -18% | [4]; at 3.7 µM -10% | [4]; [17] -4% | [4]; at 11.0 µM -13% | [4]; at 33.0 µM 7% | [4]; at 50.0 µM 66.8% | [5]; at 1.2 µM 3% | [5]; at 3.7 µM 3% | [5]; at 11.0 µM 4% | [5]; at 33.0 µM 23% | [6]; [17] 1% | [7]; at 1.2 µM -8% | [7]; at 3.7 µM 1% | [7]; at 11.0 µM 3% | [7]; at 33.0 µM 11% | [8]; [17] -1% | [8]; at 50.0 µM 64% | [9]; at 1.2 µM 5% | [9]; at 3.7 µM 7% | [9]; [17] 12% | [9]; at 11.0 µM -13% | [9]; at 33.0 µM 4% | [10]; at 1.2 µM 22% | [10]; at 3.7 µM 15% | [10]; at 11.0 µM 20% | [10]; at 33.0 µM 17% | [11]; at 1.2 µM -9% | [11]; at 3.7 µM -11% | [11]; at 11.0 µM -9% | [11]; at 33.0 µM 11% | [12]; [17] 19% | [13]; at 1.2 µM -11% | [13]; at 3.7 µM -5% | [13]; at 11.0 µM 0% | [13]; at 33.0 µM 23%
active: [1]; at 33.0 µM 75% | [1]; at 100.0 µM 94% | [2]; at 100.0 µM 92% | [3]; at 33.0 µM 78% | [3]; [18] 90% | [3]; at 50.0 µM 77.8% | [3]; at 100.0 µM 94% | [4]; [18] 90% | [4]; at 100.0 µM 83% | [5]; at 100.0 µM 81% | [6]; [18] 78% | [6]; at 50.0 µM 79.2% | [7]; at 100.0 µM 78% | [8]; [18] 72% | [9]; [18] 83% | [9]; at 50.0 µM 75.7% | [9]; at 100.0 µM 83% | [10]; at 100.0 µM 84% | [11]; at 100.0 µM 81% | [12]; [18] 90% | [12]; at 50.0 µM 84% | [13]; at 100.0 µM 90%

COc1ccc(C2CC(C)(N3CCCC3)Oc3cc4c(cc32)OCO4)cc1 (stereo unspecified)
active: [15]; at 100.0 µM 85% | [3]; at 100.0 µM 92% | [9]; [18] 74% | [9]; at 100.0 µM 87% | [16]; at 100.0 µM 92% | [10]; at 100.0 µM 83% | [11]; at 100.0 µM 83% | [12]; [18] 75% | [12]; at 50.0 µM 76.7% | [13]; at 100.0 µM 77%
inactive: [14]; at 1.2 µM -3% | [14]; at 3.7 µM -3% | [14]; at 11.0 µM -5% | [14]; at 33.0 µM -9% | [14]; at 100.0 µM 11% | [2]; at 1.2 µM 4% | [2]; at 3.7 µM 4% | [2]; at 11.0 µM 3% | [2]; at 33.0 µM 9% | [2]; at 100.0 µM -3% | [15]; at 1.2 µM -1% | [15]; at 3.7 µM -1% | [15]; at 11.0 µM -3% | [15]; at 33.0 µM -5% | [3]; at 1.2 µM 5% | [3]; at 3.7 µM 1% | [3]; [17] -7% | [3]; at 11.0 µM 0% | [3]; at 33.0 µM 37% | [3]; [18] 25% | [3]; at 50.0 µM 64.5% | [4]; at 1.2 µM -1% | [4]; at 3.7 µM -1% | [4]; [17] 11% | [4]; at 11.0 µM -4% | [4]; at 33.0 µM 1% | [4]; [18] 9% | [4]; at 50.0 µM 9.8% | [4]; at 100.0 µM 36% | [5]; at 1.2 µM 0% | [5]; at 3.7 µM 0% | [5]; at 11.0 µM -1% | [5]; at 33.0 µM 9% | [5]; at 100.0 µM 67% | [7]; at 1.2 µM 2% | [7]; at 3.7 µM -1% | [7]; at 11.0 µM -6% | [7]; at 33.0 µM 6% | [7]; at 100.0 µM 68% | [8]; [17] 8% | [8]; [18] 34% | [8]; at 50.0 µM 19.4% | [9]; at 1.2 µM 1% | [9]; at 3.7 µM 5% | [9]; [17] 22% | [9]; at 11.0 µM -21% | [9]; at 33.0 µM 22% | [9]; at 50.0 µM 41.4% | [16]; at 1.2 µM -7% | [16]; at 3.7 µM -1% | [16]; at 11.0 µM -13% | [16]; at 33.0 µM 6% | [10]; at 1.2 µM 3% | [10]; at 3.7 µM -1% | [10]; at 11.0 µM -4% | [10]; at 33.0 µM 13% | [11]; at 1.2 µM -4% | [11]; at 3.7 µM 9% | [11]; at 11.0 µM -18% | [11]; at 33.0 µM 17% | [12]; [17] 2% | [13]; at 1.2 µM 5% | [13]; at 3.7 µM 7% | [13]; at 11.0 µM 12% | [13]; at 33.0 µM 35%

S=C1N(c2ccc(Cl)cc2)C2=C(N=Nc3ccccc3)C(=Nc3ccccc3S2)N1c1ccccn1
active: [14]; at 100.0 µM 85% | [2]; at 33.0 µM 94% | [2]; at 100.0 µM 97% | [3]; at 33.0 µM 95% | [3]; [18] 99% | [3]; at 50.0 µM 98.5% | [3]; at 100.0 µM 99% | [4]; at 33.0 µM 99% | [4]; [18] 100% | [4]; at 50.0 µM 98.5% | [4]; at 100.0 µM 99% | [5]; at 33.0 µM 90% | [5]; at 100.0 µM 99% | [6]; [18] 99% | [6]; at 50.0 µM 99% | [8]; [18] 99% | [8]; at 50.0 µM 98.5% | [9]; at 33.0 µM 84% | [9]; [18] 99% | [9]; at 50.0 µM 98.3% | [9]; at 100.0 µM 98% | [10]; at 33.0 µM 94% | [10]; at 100.0 µM 99% | [11]; at 33.0 µM 98% | [11]; at 100.0 µM 99% | [12]; [18] 99% | [12]; at 50.0 µM 99% | [13]; at 33.0 µM 94% | [13]; at 100.0 µM 99%
inactive: [14]; at 1.2 µM -3% | [14]; at 3.7 µM -3% | [14]; at 11.0 µM 3% | [14]; at 33.0 µM 29% | [2]; at 1.2 µM -11% | [2]; at 3.7 µM 3% | [2]; at 11.0 µM 61% | [3]; at 1.2 µM 6% | [3]; at 3.7 µM 12% | [3]; [17] 41% | [3]; at 11.0 µM 42% | [4]; at 1.2 µM 20% | [4]; at 3.7 µM 23% | [4]; [17] 3% | [4]; at 11.0 µM 62% | [5]; at 1.2 µM 14% | [5]; at 3.7 µM 19% | [5]; at 11.0 µM 40% | [6]; [17] 54% | [7]; at 1.2 µM -3% | [7]; at 3.7 µM -7% | [7]; at 11.0 µM 3% | [7]; at 33.0 µM 24% | [7]; at 100.0 µM 69% | [8]; [17] 13% | [9]; at 1.2 µM 22% | [9]; at 3.7 µM 22% | [9]; [17] 53% | [9]; at 11.0 µM 41% | [16]; at 1.2 µM -1% | [16]; at 3.7 µM -1% | [16]; at 11.0 µM 4% | [16]; at 33.0 µM 23% | [16]; at 100.0 µM 50% | [10]; at 1.2 µM 9% | [10]; at 3.7 µM 12% | [10]; at 11.0 µM 29% | [11]; at 1.2 µM 9% | [11]; at 3.7 µM 19% | [11]; at 11.0 µM 52% | [12]; [17] 32% | [13]; at 1.2 µM 9% | [13]; at 3.7 µM 16% | [13]; at 11.0 µM 44%
